From PubChem
HP1b binding inh: HP1-beta chromodomain-methylated histone interaction inhibition; AlphaScreen HP1-beta / biotin-H3K9me3 peptide binding; Potency, µM (top dose mostly 114 µM), inactives show at the highest dose activity change, negative = inhibition, most hits filed as inhibitors; hit rate 0.56% among 390,000; AID 540317; further: nearly all actives have a fitted effect of over 70% in size
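HP1-beta protein (50 nM final) preincubated 30 min at room temperature with biotinylated H3(1-18)K9me3 peptide (50 nM) in PBS pH 7.4, 0.01% Tween-20, then compound added for 30 min. AlphaScreen streptavidin donor/nickel chelate acceptor beads (10 ug/mL final), 30 min dark, luminescence read.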
BAZ2B block: BAZ2B (human) inhibition. AlphaScreen BAZ2B-H3K14Ac peptide displacement. Q9UIF8. Potency, µM (doses to about 114 µM), for inactives: at the highest dose activity change, negative = inhibition, hits mostly inhibitors. hit rate 4.4% among 360,000; further: on the % scale 0 is the no-effect control and ±100 the full control effect; nearly all actives have a fitted effect of over 60% in size
Target sequence (Q9UIF8 whole entry, looked up): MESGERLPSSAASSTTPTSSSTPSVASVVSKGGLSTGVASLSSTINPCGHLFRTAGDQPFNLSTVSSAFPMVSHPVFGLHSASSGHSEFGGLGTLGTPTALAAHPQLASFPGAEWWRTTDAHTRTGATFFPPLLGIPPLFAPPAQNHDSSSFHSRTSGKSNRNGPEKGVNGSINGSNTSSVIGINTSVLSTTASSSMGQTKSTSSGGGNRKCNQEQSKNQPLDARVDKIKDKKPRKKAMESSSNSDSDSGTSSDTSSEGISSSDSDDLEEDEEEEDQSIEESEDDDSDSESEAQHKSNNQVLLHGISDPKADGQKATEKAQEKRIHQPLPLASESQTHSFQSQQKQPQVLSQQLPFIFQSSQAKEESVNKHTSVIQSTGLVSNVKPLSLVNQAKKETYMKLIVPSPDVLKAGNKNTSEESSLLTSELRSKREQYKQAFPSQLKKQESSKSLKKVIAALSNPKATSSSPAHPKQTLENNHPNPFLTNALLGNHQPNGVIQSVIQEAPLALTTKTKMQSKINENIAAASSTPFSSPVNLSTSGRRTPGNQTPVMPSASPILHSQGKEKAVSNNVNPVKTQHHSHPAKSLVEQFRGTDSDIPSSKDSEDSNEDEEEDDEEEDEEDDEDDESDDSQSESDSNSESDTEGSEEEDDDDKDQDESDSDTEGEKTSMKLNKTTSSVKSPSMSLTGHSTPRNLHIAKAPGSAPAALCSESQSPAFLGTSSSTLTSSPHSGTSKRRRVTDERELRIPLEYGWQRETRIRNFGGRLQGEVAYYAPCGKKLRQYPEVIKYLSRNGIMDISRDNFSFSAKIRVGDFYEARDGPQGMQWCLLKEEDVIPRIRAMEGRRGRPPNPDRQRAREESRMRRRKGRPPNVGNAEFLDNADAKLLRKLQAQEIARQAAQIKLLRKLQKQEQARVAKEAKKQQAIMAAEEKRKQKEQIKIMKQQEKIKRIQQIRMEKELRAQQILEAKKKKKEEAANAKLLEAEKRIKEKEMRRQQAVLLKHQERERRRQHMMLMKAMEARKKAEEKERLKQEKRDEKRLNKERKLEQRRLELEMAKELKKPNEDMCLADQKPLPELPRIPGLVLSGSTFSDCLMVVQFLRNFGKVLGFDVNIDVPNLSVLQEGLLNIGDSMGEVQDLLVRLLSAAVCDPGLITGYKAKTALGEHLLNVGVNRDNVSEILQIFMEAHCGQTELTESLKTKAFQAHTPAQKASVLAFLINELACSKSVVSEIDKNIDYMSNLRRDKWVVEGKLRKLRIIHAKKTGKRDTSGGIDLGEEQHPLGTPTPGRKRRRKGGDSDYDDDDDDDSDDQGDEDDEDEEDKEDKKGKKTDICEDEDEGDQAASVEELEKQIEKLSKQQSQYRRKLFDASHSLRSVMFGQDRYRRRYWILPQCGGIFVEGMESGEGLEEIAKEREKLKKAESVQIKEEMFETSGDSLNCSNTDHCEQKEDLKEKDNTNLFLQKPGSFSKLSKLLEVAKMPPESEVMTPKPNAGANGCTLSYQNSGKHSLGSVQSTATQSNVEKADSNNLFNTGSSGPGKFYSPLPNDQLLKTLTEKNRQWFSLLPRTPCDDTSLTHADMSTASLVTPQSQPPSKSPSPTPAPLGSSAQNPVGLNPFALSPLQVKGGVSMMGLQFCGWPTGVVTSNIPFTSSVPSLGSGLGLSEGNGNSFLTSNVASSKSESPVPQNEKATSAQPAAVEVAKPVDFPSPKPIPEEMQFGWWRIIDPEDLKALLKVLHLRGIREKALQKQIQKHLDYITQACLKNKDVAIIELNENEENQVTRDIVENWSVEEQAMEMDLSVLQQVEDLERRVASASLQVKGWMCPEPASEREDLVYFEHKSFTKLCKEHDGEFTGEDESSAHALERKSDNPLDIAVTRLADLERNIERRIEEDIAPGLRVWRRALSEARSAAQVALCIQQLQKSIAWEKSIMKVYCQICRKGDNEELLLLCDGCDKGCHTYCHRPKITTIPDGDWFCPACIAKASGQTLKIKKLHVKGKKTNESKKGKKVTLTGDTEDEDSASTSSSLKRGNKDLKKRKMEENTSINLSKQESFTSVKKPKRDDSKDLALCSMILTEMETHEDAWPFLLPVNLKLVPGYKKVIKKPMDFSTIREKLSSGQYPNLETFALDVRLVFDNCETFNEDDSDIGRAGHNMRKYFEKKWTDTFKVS
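Multi-concentration screen (max 110 uM) measuring displacement of acetylated histone H3 peptide from BAZ2B by AlphaScreen, using 50 nM protein, 50 nM peptide and 10 ug/mL streptavidin donor plus Ni-chelate acceptor beads.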
TDP1 inh: TDP1 (human) enzyme inhibition; Potency, µM (series often up to 130 µM), for the others: top-dose activity change, negative = inhibition, usual class: inhibitors; Q9NUW8; hit rate 0.28% among 350,000; recombinant TDP1, AlphaScreen DNA substrate cleavage; further: on the % scale 0 is the no-effect control and ±100 the full control effect; nearly all actives have a fitted effect of over 40% in size
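AlphaScreen read-out: signal falls as enzyme removes the 3' tyrosine-FITC from a 5'-biotinylated DNA oligo (15 nM, 5 min, RT). Enzyme was E. coli-made recombinant Tdp1 at 1 nM, exposed to compound for 15 min beforehand; beads 10 ug/ml, 10 min.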
Sfp PPTase inh: inhibitors of Bacillus subtilis Sfp phosphopantetheinyl transferase. Potency, µM, inactives show largest response in the series, negative = inhibition, most hits filed as inhibitors. AID 1490. hit rate 3.5% among 310,000. Biochemical Sfp PPTase activity, qHTS. Q9F4F7;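 further: the enzyme is Sfp with the accession as filed and its product quenches rhodamine fluorescence; 0% = enzyme reaction without inhibitor and -100% = no enzyme wells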
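Step 1, compound plus 15 nM Sfp-PPTase, 15 min, room temperature. Step 2, add rhodamine-CoA (5 uM) and BHQ-2-YbbR (12.5 uM). Step 3, read 525/598 nm fluorescence at 0 and 30 min.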
G9a inh: G9a (human) methyltransferase inhibition | Q96KQ7 | G9a H3K9 monomethylation, AlphaScreen, 2 h | Potency, µM (titrated, usually from 102 µM), without a hit: at the top dose activity, negative = inhibition, usual class: inhibitors | hit rate 8.8% among 350,000 | AID 504332; further: on the % scale 0 is the no-effect control and ±100 the full control effect; nearly all actives have a fitted effect of over 75% in size
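G9a (20 nM) preincubated 15 min RT with compounds, then 500 nM biotinylated H3K9 peptide and 20 uM SAM added; 2 h RT reaction. Monomethyl-H3K9 product detected by AlphaScreen with anti-H3K9me1 antibody, streptavidin donor and anti-rabbit IgG acceptor beads.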
JMJD2A Tudor inh: blocks the human JMJD2A Tudor domain. hit rate 4.4% among 390,000. O75164. AlphaScreen JMJD2A-Tudor / H3K4me3 peptide binding. Potency, µM (top dose mostly 114 µM), inactives show at the highest dose activity change, negative = inhibition, usual class: inhibitors; further: on the % scale 0 is the no-effect control and ±100 the full control effect; nearly all actives have a fitted effect of over 50% in size
An asterisk follows results filed as active; [ ] = remark or other dose. A selection: hits, their analogues and other compounds. The true share with any hit is near 12%. The call rests on the fitted dose curve; in most records, active means well fitted curve in the direction sought with a large enough effect; inconclusive means small, poorly fitted or top-dose-only effect, or another doubt; inactive means no such curve, though single readings can be large; an effect the other way counts as inactive or inconclusive. Potency means the concentration at half of the fitted maximal effect.

For Cc1cccc(N2CCN(C(=O)Cn3cccc3)CC2)c1C the results were HP1b binding inh -9.4%, BAZ2B block inconclusive, TDP1 inh 7.8%, Sfp PPTase inh -4.2%, G9a inh 50.1µM* and JMJD2A Tudor inh inconclusive.
COc1ccccc1C(=O)C1CCCN(C(=O)c2cccc(-n3cccn3)c2)C1 (stereo not given) was read as HP1b binding inh 27.7%, BAZ2B block -37.9%, TDP1 inh 0.0%, Sfp PPTase inh 14.2%, G9a inh -10.1% and JMJD2A Tudor inh -5.8%.
For CC(C)Oc1ccccc1/C=N/NC(=O)C1CC1 the results were HP1b binding inh 24.4% and JMJD2A Tudor inh 12.8%.
COc1ccc2nc(SCC(=O)NCc3ccc(OC)c(OC)c3)[nH]c2c1 was read as HP1b binding inh 5.4%, BAZ2B block -2.6%, TDP1 inh 17.4%, Sfp PPTase inh 5.5%, G9a inh -7.6%[59 µM] and JMJD2A Tudor inh 89.1µM*.
CCOc1ccc(OCC)c(NC(=O)c2ccc(-c3ccccc3)s2)c1 was read as HP1b binding inh 84.7%, BAZ2B block 6.2%, TDP1 inh 5.1%, G9a inh 21.6%[59 µM] and JMJD2A Tudor inh 19.8%.
O=C(O)/C=C\C(=O)Nc1ccccc1N1CCN(c2ccccc2)CC1 was read as HP1b binding inh 21.5%, BAZ2B block inconclusive, TDP1 inh 7.9%, Sfp PPTase inh inconclusive, G9a inh 44.7µM* and JMJD2A Tudor inh -21.1%.
Screening OC(CNc1ccccc1)COc1ccc(OCC(O)CNc2ccccc2)cc1 (stereo not given) returned HP1b binding inh -38.4%, BAZ2B block 50.1µM*, TDP1 inh 11.7%, Sfp PPTase inh 2.9%, G9a inh inconclusive and JMJD2A Tudor inh 50.1µM*.
For Cc1cc(=O)[nH]c(N/N=C/c2ccc(C)o2)n1 the results were HP1b binding inh 22.4%, BAZ2B block -4.0%, TDP1 inh 5.3%, Sfp PPTase inh inconclusive, G9a inh inconclusive and JMJD2A Tudor inh 56.2µM*.
Screening COc1ccc(C)cc1NC(=O)c1ccc2nc(Cc3ccccc3)oc2c1 returned HP1b binding inh 69.6%[57 µM], BAZ2B block 28.7%, TDP1 inh 4.1%, G9a inh 9.1%[59 µM] and JMJD2A Tudor inh 2.9%.
`Cc1ccc(OCC(=O)Nc2nnc(S(=O)(=O)N3CCC(C)CC3)s2)cc1` gave HP1b binding inh 14.3%[57 µM], BAZ2B block inconclusive, TDP1 inh 0.5%, Sfp PPTase inh 12.0%, G9a inh 50.1µM* and JMJD2A Tudor inh inconclusive.
Cn1nc(C(=O)O)c(=O)n(C)c1=O was read as HP1b binding inh -38.7% and JMJD2A Tudor inh 89.1µM*.
Screening O=C(Nc1cccc(-c2nc3cccnc3s2)c1)c1cccc(Br)c1 returned HP1b binding inh 7.0%, BAZ2B block -17.6%, TDP1 inh -2.9%, G9a inh 17.8µM* and JMJD2A Tudor inh -28.5%.
For Cc1cccc(-n2[nH]c3c4c(ccc3c2=O)C(=O)c2ccccc2C4=O)c1 the results were HP1b binding inh -21.4%, BAZ2B block inconclusive, TDP1 inh 5.3%, Sfp PPTase inh 10.2%, G9a inh 14.1µM* and JMJD2A Tudor inh -27.9%.
O=C(Cn1c(=O)n(Cc2ccco2)c(=O)c2cc(Cl)ccc21)NCC1CCCO1 (stereo not given) was read as HP1b binding inh 16.0%, BAZ2B block -26.6%, TDP1 inh 3.3%, Sfp PPTase inh 39.8µM*, G9a inh -43.6%[12.7 µM] and JMJD2A Tudor inh -15.8%.
Screening CC(C)N1CCN(Cc2coc3ccccc3c2=O)CC1CCO (stereo not given) returned HP1b binding inh 27.1%, BAZ2B block -18.5%, TDP1 inh -2.6%, Sfp PPTase inh 9.5%, G9a inh -4.6% and JMJD2A Tudor inh -2.7%.
Screening O=C(CN1CCN(S(=O)(=O)c2ccc(F)cc2)CC1)c1ccc(O)c(O)c1 returned HP1b binding inh 18.0%, BAZ2B block inconclusive, TDP1 inh 5.4%, Sfp PPTase inh 17.8µM*, G9a inh 20µM* and JMJD2A Tudor inh inconclusive.
`O=C(NN=C1CCCC1)c1ccccc1O` gave HP1b binding inh 39.9%, BAZ2B block -6.7%, TDP1 inh -5.3%, Sfp PPTase inh -3.4% and JMJD2A Tudor inh inconclusive.
For Fc1cc(F)c(F)c(SCCc2ccncc2)c1F the results were HP1b binding inh inconclusive, BAZ2B block -18.7%, TDP1 inh -3.1%, Sfp PPTase inh inconclusive, G9a inh inconclusive and JMJD2A Tudor inh 28.2µM*.
O=C(CN1CCN(S(=O)(=O)c2ccc(Cl)cc2)CC1)c1ccc(O)c(O)c1 was read as HP1b binding inh -17.8%[57 µM], BAZ2B block inconclusive, TDP1 inh 0.4%, Sfp PPTase inh 56.2µM* and JMJD2A Tudor inh 17.8µM*.
Cc1cc2ncn(/N=C/c3cc(Br)ccc3O)c2cc1C was read as BAZ2B block -28.1%, TDP1 inh -4.2%, Sfp PPTase inh 16.2% and G9a inh 5.2%[59 µM].
For Cc1ccc(-c2noc(C3CCCN(C(=O)c4ccccc4)C3)n2)o1 (stereo not given) the results were HP1b binding inh 25.9%, BAZ2B block -23.0%, TDP1 inh 0.0%, Sfp PPTase inh -13.9%, G9a inh inconclusive and JMJD2A Tudor inh -15.9%.
For Cc1cc(C(=O)Nc2cccc3cccnc23)ccc1[N+](=O)[O-] the results were HP1b binding inh 24.3%, BAZ2B block -15.4%, TDP1 inh 1.2%, Sfp PPTase inh -14.4% and JMJD2A Tudor inh -8.3%.
CCCCN(C(=O)c1cnccn1)c1c(N)n(CCC)c(=O)[nH]c1=O was read as HP1b binding inh 14.1%[57 µM], TDP1 inh -0.2% and JMJD2A Tudor inh -20.7%.
For O=[N+]([O-])c1ccc(S(=O)(=O)NN=Cc2ccc(Cl)c(Cl)c2)cc1 the results were HP1b binding inh -13.8% and JMJD2A Tudor inh inconclusive.
Screening Cc1ccc(NC(=O)CSc2nnc3nc(C)cc(C)n23)cc1 returned HP1b binding inh 59.1%, BAZ2B block 8.8%, TDP1 inh 0.0%, G9a inh -1.1%[59 µM] and JMJD2A Tudor inh -5.5%.
For Cc1ccc(-c2csc3nc(SCC(=O)Nc4ccc(Cl)c(C(=O)O)c4)[nH]c(=O)c23)cc1 the results were HP1b binding inh 0.1%[57 µM], BAZ2B block inconclusive, TDP1 inh -19.9%, Sfp PPTase inh -14.3%, G9a inh 28.2µM* and JMJD2A Tudor inh -28.3%.
